FBA Mtb inh – Mtb FBA enzyme inhibitors, primary screen, biochemical, fluorescence, strain H37Rv; purified M. tuberculosis FBA, fluorescence read-out; inhibition, % at 1 µM; hit rate 2.3% among 360,000
Target sequence (P9WQA3 whole entry, looked up): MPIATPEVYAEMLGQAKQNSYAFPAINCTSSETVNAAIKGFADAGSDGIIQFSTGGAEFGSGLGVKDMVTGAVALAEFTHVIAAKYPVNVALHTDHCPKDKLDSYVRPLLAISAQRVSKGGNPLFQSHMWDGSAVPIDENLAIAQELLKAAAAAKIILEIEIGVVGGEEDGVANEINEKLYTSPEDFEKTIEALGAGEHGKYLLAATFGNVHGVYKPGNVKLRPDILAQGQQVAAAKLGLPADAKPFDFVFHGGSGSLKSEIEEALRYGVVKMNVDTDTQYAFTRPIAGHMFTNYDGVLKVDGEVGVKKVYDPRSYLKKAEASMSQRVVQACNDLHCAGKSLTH
PrP UTR inh – inhibition of PrP 5' UTR reporter expression. cell-based PrP 5' UTR mRNA reporter, plate reader. inhibition, % (test concentration not listed). hit rate 0.35% among 340,000. AID 488862, 2010; in the data active means inhibition above about 52%
PrPC TRFRET – inhibitors of human cell surface prion protein PrPC, primary screen, cell-based, TR-FRET. Major prion protein (Homo sapiens), P04156. AID 720596, 2013. TR-FRET read-out. inhibition, % at 13.8 µM. hit rate 0.43% among 370,000; in the data active means inhibition above about 24%
Mtb hypoxia inh – PubChem AID 1159583; M. tuberculosis hypoxia-regulated fluorescent reporter, fluorescence; fluorescence inhibition, % (concentration not given with the values); hit rate 0.1% among 300,000; in the data active means fluorescence inhibition mostly above about 23%, no sharp cut-off; inactive means mostly below about 17%
Yp Topo-I inh – Yersinia pestis topoisomerase I inhibitors, primary screen, biochemical, cleavage product accumulation, plate reader, single point; DNA topoisomerase I (Yersinia pestis CO92); Y. pestis Topo-I cleavage product accumulation; activity, % at 10 µM; hit rate 0.064% among 360,000; AID 504884, 2011; in the data active means activity above about 50%, passing the limit was not always enough
GDH-TPI counter-1 – GDH-TPI coupling enzyme inhibitors, primary screen, artefact control for M. tuberculosis FBA inhibitor project, biochemical, absorbance, full deck; GDH-TPI coupled enzyme counterscreen, NADH absorbance; hit rate 1.2% among 360,000; inhibition, % at 4.8 µM; in the data active means inhibition above about 30%
Mtb FBA inh conf – M. tuberculosis aldolase blockers, biochemical, fluorescence, strain H37Rv, confirmation | shares compounds with FBA Mtb inh | purified M. tuberculosis FBA, fluorescence read-out | inhibition, % at 1 µM | hit rate 78% among 5,600
GDH-TPI counter-2 – GDH-TPI coupling enzyme inhibitors, artefact control for M. tuberculosis FBA inhibitor project, biochemical, fluorescence, high throughput; inhibition, % at 1 µM; shares compounds with FBA Mtb inh; hit rate 81% among 5,600; AID 652141, 2013; GDH-TPI coupled enzyme counterscreen; in the data active means inhibition above about 10%
Numbers stand for hits; - = inactive; . = not tested or not shown; + = active, no number. An excerpt weighted towards active compounds, which were near 3.8% of everything screened. Unless noted, no stated cut-off is given here; in the data, active means inhibition above about 27%; inactive means the rest.

SMILES	FBA Mtb inh	PrP UTR inh	PrPC TRFRET	Mtb hypoxia inh	Yp Topo-I inh	GDH-TPI counter-1	Mtb FBA inh conf	GDH-TPI counter-2
CN(C)c1ccc(C=NNC(=S)Nc2ccc(F)cc2)cc1	32	-	-	-	-	41	-	-
COc1ccccc1N1C(=O)c2ccccc2NC1c1cc(OC)c(OC)c(OC)c1 (stereo unspecified)	55	-	-	-	-	-	96	65
COc1ccc2oc(C(=O)Nc3nnc(C)s3)c(C)c2c1	29	-	-	-	-	-	81	63
COc1ccccc1/C=C/C=NNC(=O)CC1C(=O)NN=C1C (stereo unspecified)	.	.	.	-	.	.	.	.
CN(C)S(=O)(=O)c1cccc(NC(=S)NN=CC(c2ccccc2)c2ccccc2)c1	.	.	.	-	.	.	.	.
CCOC(=O)C1CCN(C(=O)c2ccc(OC)cc2OC)CC1	-	-	-	-	-	-	.	.
Cc1cc(C)c2nc(-c3cccnc3)cc(C(=O)NC(C)c3cnn(C)c3C)c2c1 (stereo unspecified)	40.3	-	-	-	-	-	+	169.3
O=Cc1ccc(N2N=C(c3ccccc3)CC2c2ccccc2)cc1 (stereo unspecified)	86	-	-	-	-	-	136	89
COc1cccc(/C=N/c2oc(-c3ccccc3)cc2C#N)c1O	54	-	-	.	-	-	-	-
CCN(CC)CCCNC(=O)c1cc2c(-c3cccc(OC)c3)nn(C)c2s1	58	-	-	.	-	-	102	87
CCCc1cc(=O)oc2cc(C)cc(OCC(=O)Nc3ccccn3)c12	-	-	-	-	-	-	.	.
O=c1[nH]c(=O)c2cc3ccccc3nc2[nH]1	75	-	-	.	-	-	47	45
S=c1[nH]nc(-c2ccncc2)n1N=Cc1ccccc1Cl	.	.	.	-	.	.	.	.
COc1ccc(C2C3=C(CC(C)(C)CC3=O)Nc3nc(C)nn32)cc1OC (stereo unspecified)	35.6	.	-	-	-	-	+	+
CCc1cc2c3c(c(=O)oc2cc1OC)CCCC3	67	-	-	-	-	-	77	53
COC(=O)c1ccncc1N	47	-	-	-	-	-	-	-
O=c1nc(-c2ccccc2Cl)c2cc(F)ccc2[nH]1	53	-	-	-	-	-	53	46
Cc1cc(C(=O)NCc2cccs2)no1	-	.	-	-	-	-	.	.
CC1CC(C)CN(c2oc(-c3ccccc3F)nc2C#N)C1 (stereo unspecified)	60	-	-	-	-	-	101	78
COc1cc(C=NNC(=O)CSc2nc3ccccc3n2C)cc(OC)c1OC	.	.	.	-	.	.	.	.
Cc1noc(C)c1NC(=O)N(C)CC1Oc2c(NS(=O)(=O)c3cn(C)cn3)cccc2C(=O)N(C(C)CO)CC1C (stereo unspecified)	.	.	.	-	.	.	.	.
C=CCn1c(SCC(=O)N(CC)C2CCS(=O)(=O)C2)nc2cc(C(=O)O)ccc2c1=O (stereo unspecified)	32.2	-	-	-	-	-	111.0	89.2
CC(=NNC(=O)c1ccc2c(c1)OCO2)c1ccco1	.	.	.	-	.	.	.	.
COc1ccc(OC)c(C=NNC(=O)C(O)c2ccccc2)c1 (stereo unspecified)	.	.	.	-	.	.	.	.
CCOC(=O)CC1c2cc(C(F)(F)F)ccc2S(=O)(=O)N1C(C)C (stereo unspecified)	.	.	.	-	.	.	.	.
SMILES	FBA Mtb inh	PrP UTR inh	PrPC TRFRET	Mtb hypoxia inh	Yp Topo-I inh	GDH-TPI counter-1	Mtb FBA inh conf	GDH-TPI counter-2
O=C(COc1ccc2ccccc2c1)NCC(=O)NN=Cc1ccco1	.	.	.	-	.	.	.	.
CCn1c(SCC(=O)NN=Cc2cccs2)nc2ccccc21	.	.	.	-	.	.	.	.
O=[N+]([O-])c1ccc(NN=Cc2ccccc2)cc1	.	.	.	-	.	.	.	.
COC(=O)C1=C(c2ccc(OC(F)(F)F)cc2)CC2CCC1N2C(=O)NCCNC(C)=O (stereo unspecified)	.	.	.	-	.	.	.	.
Cc1ccc2c(c1)C1C(CO2)C(c2ccccc2)[C@]2(C)C(=O)NC(C)C(=O)N12 (stereo partly specified)	.	.	.	-	.	.	.	.
Cc1cc2c(c(N)n1)c(=O)oc1ccccc12	39.8	-	-	-	-	-	-	-
Cc1ccc(SCc2c(C(=O)NN=CC3CC=CCC3)nnn2-c2nonc2N)cc1 (stereo unspecified)	.	.	.	-	.	.	.	.
COCc1cc(=O)n2[nH]c(-c3ccco3)cc2n1	34	-	-	-	-	-	-	-
Cc1ccc(-c2nc3ncccn3c2NC(=O)C2CC2)cc1	63	-	-	-	-	-	36	10
N#C/C(=C\c1ccccn1)c1ccccn1	-	-	-	-	-	-	.	.
COc1ccc2oc(C(=O)OCC(=O)NC3(C#N)CCCC3)c(C)c2c1	35	-	-	-	-	-	+	+
O=C(O)c1ccc(-c2ccccc2)[nH]1	-	-	-	-	-	-	.	.
COC(=O)C1=C(c2ccc(F)cc2OCc2ccccc2)CC2CCC1N2C(=O)NCc1ccc(N(C)C)cc1 (stereo unspecified)	.	.	.	-	.	.	.	.
Cc1ccc2oc(-c3ccc(NC(=O)c4ccc5c(c4)OCO5)cc3)nc2c1	-	-	-	-	-	-	.	.
Cc1c(OC(C)C(=O)N[C@H](C(=O)O)c2ccccc2)ccc2c3c(c(=O)oc12)CCCC3 (stereo partly specified)	81	-	-	.	-	-	81	59
CC(=NNC(=O)COc1cc(C)cc(C)c1)c1cccc(NC(=O)C2CCC2)c1	.	.	.	-	.	.	.	.
COc1ccc(-c2c(C)c3cc(O)ccc3oc2=O)cc1OC	-	-	-	-	-	-	.	.
O=C(O)COc1ccc2c3c(c(=O)oc2c1)CCC3	96	-	-	-	-	-	72	47
COc1ccc2[nH]c(C(=O)O)c(CCC(=O)O)c2c1	42	-	-	.	-	-	78	59
COCc1cc(C)nc(NN=Cc2ccc(-c3cc(C(=O)O)ccc3Cl)o2)c1C#N	.	.	.	-	.	.	.	.
CCN1CCN(c2oc(-c3ccc(OC)cc3)nc2C#N)CC1	32	-	-	-	-	-	143	119
O=C(O)C(=O)/C(=C\c1cccc(Cl)c1)c1ccc2ccccc2n1	79	-	-	-	-	-	+	+
COc1ccc(-c2cc(-c3ccccc3)c(C#N)c(=S)[nH]2)cc1	-	-	-	-	-	-	.	.
C=C1[C@@H]2CC[C@H]3[C@]4(C)[C@@H](O)CC[C@@](C)(C(=O)OC)[C@H]4C[C@H](O)[C@]3(C2)[C@H]1O	.	.	-	.	.	.	.	.
CCCNC(=O)c1c[nH]c2ccc(S(=O)(=O)N(C)c3ccc(OCC)cc3)cc2c1=O	.	.	-	.	.	.	.	.
CCn1cc(C(=O)NC(C)C)c(=O)c2cc(F)c(N3CCN(C(=O)c4ccco4)CC3)cc21	55	-	-	-	-	-	100	70

Source: PubChem (several laboratories)
